Most compounds without a hit are left out; they make up all but 7.6% or so of the library.
hERG WT inh: KCNH2 (human, wildtype) channel inhibition | activity change, % at 1.84 µM | hit rate 0.37% among 340,000 | AID 720551 | U2OS, BacMam KCNH2, thallium flux FluxOr; active compounds read low;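 active means maximum activity change below -70%; inconclusive means maximum activity change between -70% and -50%; inactive means maximum activity change above -50%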
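U2OS cells transduced with wild-type KCNH2 virus are loaded with FluxOr dye for 45 min, and thallium flux is measured in kinetic reads before and after stimulation buffer. Rate constants are normalized to DMSO controls.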
KB-3-1 cytotox: kills parental KB-3-1 adenocarcinoma cells; Potency, µM (series often up to 46.1 µM), actives largely listed as cytotoxic; hit rate 1.4% among 400,000; KB-3-1 viability, CellTiter-Glo ATP luminescence, 72 h; further: nearly all actives have a fitted effect of over 60% in size
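Parental KB-3-1 adenocarcinoma cells in phenol-red-free DMEM with 10% FBS were pin-treated with compounds at several concentrations, incubated 72 h at 37 °C, and viability read by CellTiter-Glo luminescence; concentration-effect curves were fitted after normalization.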
MCF10A rerep: DNA re-replication induction in MCF 10a cells | hit rate 2.9% among 350,000 | MCF 10A DNA re-replication, Hoechst nuclear intensity, 48 h | Potency, µM (titrated, usually from 46.1 µM), actives largely listed as activators; further: nearly all actives have a fitted effect of over 50% in size
KB-V1 cytotox: kills drug-selected multidrug resistant KB-V1 cells; KB-V1 MDR cells viability, CellTiter-Glo, 72 h; Potency, µM (highest dose often 46.1 µM), hits mostly cytotoxic; hit rate 3.4% among 400,000; further: nearly all actives have a fitted effect of over 60% in size
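In this primary screen, KB-V1 cells overexpressing P-gp are incubated with library compounds (lowest to highest concentration) for 72 h at 37 degrees C before a luminescent ATP viability read.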
SW480 rerep: inducers of DNA re-replication in SW480 colon cancer cells. SW480 DNA re-replication, Hoechst DNA content imaging, 48 h. Potency, µM (highest dose often 46.1 µM), actives largely listed as activators. hit rate 1.8% among 340,000; further: nearly all actives have a fitted effect of over 55% in size
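Readout is total intensity of Hoechst-stained nuclei, excited at 405 nm and collected at 500-530 nm. Compound treatment lasted 48 hr at 37 C in 5% CO2 before staining.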
KCNH2 3.1 block: KCNH2 3.1 (human) potassium channel inhibition; U2OS KCNH2 3.1, thallium flux FluxOr; active compounds read low; activity change, % (tested at about 1.8 µM); hit rate 0.95% among 340,000; AID 720553;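 active means maximum activity change below -70%; inconclusive means maximum activity change from -70% to -50%; inactive means maximum activity change above -50%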;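 further: thallium influx rate constant from kinetic fluorescence after stimulation buffer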
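Virally transduced U2OS (3.1 isoform, 4 h infection in dark at RT) → overnight 37 C → FluxOr + Red40 in HBSS/HEPES, 45 min → stimulation buffer, 2 min kinetic read → rate constant vs DMSO controls.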
Hits are given with their value; 0 = inactive; ? = inconclusive; - = not tested or not shown. Unless noted, the call rests on the fitted dose curve; in most records, active means well fitted curve in the direction sought with a large enough effect; inconclusive means small, poorly fitted or top-dose-only effect, or another doubt; inactive means no such curve, though single readings can be large; an effect the other way counts as inactive or inconclusive.

SMILES	hERG WT inh	KB-3-1 cytotox	MCF10A rerep	KB-V1 cytotox	SW480 rerep	KCNH2 3.1 block
CCO[C@H]1OC(C(=O)NC2CC2)=C[C@@H](c2ccccc2)[C@@H]1CCCO	0	0	23µM	0	?	0
O=C(Nc1ccc(Cl)cn1)c1cccc2c(Br)cccc12	0	11.6µM	?	0	?	0
COc1ccc(-c2ccc(C(=O)Nc3cc(OC)c(OC)c(OC)c3)c3occc23)c(C)c1	-	?	-	6.51µM	-	-
O=C(NCc1cccc(F)c1)C1CCC(=O)N(C2CC2)C1 (centres undefined)	0	0	0	?	0	0
COc1cccc(C(=O)CSc2nc3ccccc3n2CC(=O)N2CCOCC2)c1	0	0	0	21µM	0	0
Cc1ccc(C(=O)Nc2ccc(-c3nc4ccccc4[nH]3)cc2)cc1Br	-	0	-	0	-	-
CN1CCN(C2=C(Cl)C(=O)c3ccccc3C2=O)CC1	0	?	4.1µM	?	5.2µM	0
CCc1ccccc1NC(=O)CC(NCc1ccccc1)C(=O)O (centres undefined)	0	0	0	0	0	0
O=C(CSc1nnc(CNC(=O)c2ccco2)o1)Nc1ccc(F)cc1F	0	0	0	0	0	0
Cc1cccn2c(=O)nc(SCC(=O)NCc3ccc(F)cc3)nc12	0	0	0	0	0	0
COC(=O)c1ccccc1NC(=O)CC(NCc1ccccc1)C(=O)O (centres undefined)	0	0	0	0	20.6µM	0
Cn1cc(C(=O)N/N=C/C(Br)=C/c2ccccc2)ccc1=O	0	?	25.9µM	0	?	0
O=C1c2ccccc2C2(c3ccccc3)N1CCN2C(=O)C(Cl)(Cl)Cl (centres undefined)	0	?	?	16µM	?	0
COc1ccc(OC)c(C2=NOC(C(=O)Nc3ccc4c(c3)OCCO4)C2)c1 (centres undefined)	0	0	0	0	0	0
O=C(C[C@H]1C[C@H](C(=O)N2CCCCC2)[C@@]2(CCc3ccccc3)c3[nH]c4ccc(Cl)cc4c3CCN2C1=O)NCc1cccc(C(F)(F)F)c1	0	0	0	0	0	0
O=C1NC(=Nc2ccccc2)S/C1=C\c1cccn1-c1ccccc1	0	5.17µM	6.51µM	4.61µM	6.51µM	0
CCc1ccccc1NC(=O)CN(c1ccccc1)S(=O)(=O)c1ccsc1C(=O)OC	-	0	-	0	-	-
COc1ccc(S(=O)(=O)N2CCC(C(=O)NC(c3nc4ccccc4[nH]3)C(C)C)CC2)cc1 (centres undefined)	0	0	?	0	0	0
CCCCCCCCN1C(=O)[C@H](CC(=O)NCc2ccccc2)C[C@@]2(C(=O)OC)CC(C)(C)CC=C12	-	?	-	18µM	-	-
N=c1c(C(=O)NC2CCCCC2)cc2c(=O)n3ccccc3nc2n1Cc1cccnc1	0	0	?	0	15µM	0
CCOCC(=O)Nc1c(C(=O)Nc2ccccc2OC)oc2ccccc12	0	0	0	1.84µM	0	0
CC(C)c1ccccc1NC(=O)Cn1c(/C=C/c2ccccc2)nc2ccccc21	0	0	10.3µM	?	9.2µM	0
Cc1csc2c(SCC(=O)NNC(=O)C(Cl)Cl)ncnc12	0	0	0	0	0	0
CCN(CC)C(=O)C(C)N(C#N)c1nc(NC(C)C)nc(NC(C)C)n1 (centres undefined)	0	0	0	9.2µM	0	0
Cn1c(=O)c2c(nc(NCc3ccc4c(c3)OCO4)n2Cc2ccccc2Cl)n(C)c1=O	0	0	0	0	0	0
SMILES	hERG WT inh	KB-3-1 cytotox	MCF10A rerep	KB-V1 cytotox	SW480 rerep	KCNH2 3.1 block
O=C1N=C(N2CCC(Cc3ccccc3)CC2)S/C1=C/c1cn[nH]c1-c1ccccc1	0	0	?	23.1µM	0	0
CCOC(=O)C1C(=O)C=C(/C=C/c2ccccc2)CC1c1ccc(Cl)cc1 (centres undefined)	0	0	0	16µM	?	0
COc1ccc2c(c1)-c1c(ssc1=S)C(C)(C)N2C(=O)CSC1=NCCS1	0	0	0	0	0	0
Oc1cccc(C=NN=C2c3ccccc3-c3ccccc32)c1	0	0	?	18µM	0	0
O=C(NCCOC(=O)c1ccc(C(=O)OCCNC(=O)c2cccnc2)s1)c1cccnc1	0	0	0	0	0	0
COC(=O)c1ccc(/C=C/c2c(-c3ccsc3)oc3ccc(N4CCOCC4)cc23)cc1	-	?	5.8µM	0	0	-
Oc1cc(NCCN2CCOCC2)cc2cccnc12	-	14.6µM	?	0	?	-
CC(=O)c1ccc(OCC(O)CN(C)CCOc2ccc(Br)cc2)cc1 (centres undefined)	0	0	0	?	0	0
Cc1ccc(C(=O)Nc2nc(COc3ccccc3)cs2)s1	0	0	21µM	?	?	0
CO/N=C1\CCCc2c(C(=O)NN)sc(SC)c21	0	0	16.4µM	0	?	0

Source: PubChem BioAssay
